# “And” between values parts separate entries of the source, which are not always exact repeats. Equal entries are not always repeated. A number with no mark means an inactive call. Records with an inconclusive call do not appear. Where a call stands in place of a potency, no number is given. The source made the active and inactive calls. Calls come from the whole dose curve; as a rule, active = well fitted curve in the direction sought with a large enough effect in the repeat runs; inconclusive = weak or mixed curves; inactive = no such curve, though single readings can be large; an effect the other way counts as inactive or inconclusive.
# Assays:
# [1] = qHTS RealTime-Glo MT Cell Viability Assay in HepG2 cells - 8 hour (AID 1224873); note: nearly all actives have a fitted effect of over 55% in size
# Outline: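 HepG2 cells (600/well) mixed with RealTime-Glo MT reagent, settled 5 h at 37 C/5% CO2 before compound addition. Nonlytic NanoLuc luminescence from viable-cell prosubstrate reduction read repeatedly during 40 h treatment at 37 C.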
# [2] = qHTS RealTime-Glo MT Cell Viability Assay in HEK293 cells - 40 hour (AID 1224874); conditions: RealTime-Glo luminescence; max response: active compounds read low; note: nearly all actives have a fitted effect of over 50% in size
# Outline: (§1)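 600 cells/well were plated with the nonlytic NanoLuc/prosubstrate reagent, pre-incubated 5 h, then given 23 nL of compound in DMSO. Incubation at 37 C for 40 h, with luminescence from viable-cell-reduced substrate read repeatedly from 0 h.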
# [3] = A CellTox Green Cytotoxicity Assay to monitor cytotoxicity in HepG2 cells - 16 hour (AID 1224876); note: nearly all actives have a fitted effect of over 45% in size
# Outline: (§2)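 HepG2 cells, 600/well, preincubated 5 h with CellTox Green dye, then exposed to Tox21 compounds in DMSO at 37 C for up to 40 h. Dead-cell DNA fluorescence read at the indicated time point.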
# [4] = qHTS RealTime-Glo MT Cell Viability Assay in HepG2 cells - 32 hour (AID 1224877); note: nearly all actives have a fitted effect of over 55% in size
# Outline: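 Cells + NanoLuc/prosubstrate dispensed (600 cells/well) → 5 h at 37 C/5% CO2 → compounds in DMSO transferred → 40 h incubation at 37 C, luminescence read at 0, 8, 16, 24, 32, 40 h.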
# [5] = A CellTox Green Cytotoxicity Assay to monitor cytotoxicity in HepG2 cells - 24 hour (AID 1224878); note: nearly all actives have a fitted effect of over 45% in size
# Outline: as §2
# [6] = A CellTox Green Cytotoxicity Assay to monitor cytotoxicity in HepG2 cells - 40 hour (AID 1224879); note: nearly all actives have a fitted effect of over 40% in size
# Outline: as §2
# [7] = qHTS RealTime-Glo MT Cell Viability Assay in HEK293 cells - 0 hour (AID 1224880); note: nearly all actives have a fitted effect of over 45% in size
# Outline: as §1
# [8] = A CellTox Green Cytotoxicity Assay to monitor cytotoxicity in HEK293 cells - 32 hour (AID 1224881); note: nearly all actives have a fitted effect of over 40% in size
# Outline: (§3)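 HEK293 cells, 600/well, were preincubated 5 hours and then exposed to compounds at 37 C for up to 40 hours. A cell-impermeant cyanine dye staining dead-cell DNA was read by fluorescence at 0, 8, 16, 24, 32 and 40 h time points.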
# [9] = A CellTox Green Cytotoxicity Assay to monitor cytotoxicity in HepG2 cells - 0 hour (AID 1224882); note: nearly all actives have a fitted effect of over 35% in size
# Outline: as §2
# [10] = A CellTox Green Cytotoxicity Assay to monitor cytotoxicity in HEK293 cells - 24 hour (AID 1224875); note: nearly all actives have a fitted effect of over 45% in size
# Outline: as §3
# Potency is the fitted concentration of half-maximal effect.
SMILES,Potency [1],max response [2],Potency [3],Potency [4],Potency [5],Potency [6],Potency [7],Potency [8],Potency [9],Potency [2],Potency [10]
C=CCCCCCCC=C,inactive,0.211%,inactive,inactive,inactive,inactive,inactive,inactive,inactive,–,–
C(=C/c1ccccc1)/c1ccccc1,inactive,-13.3%,inactive,inactive,inactive,inactive,inactive,–,inactive,–,–
C=CC/C=C/C/C=C/C/C=C/C,inactive,0%,inactive,inactive,inactive,inactive,inactive,inactive,inactive,–,–
CO[Si](CCC1CCC2OC2C1)(OC)OC (configuration not stated),inactive,8.81%,inactive,inactive,inactive,inactive,inactive,inactive,inactive,–,–
COCC(=O)O[C@]1(CCN(C)CCCc2nc3ccccc3[nH]2)CCc2cc(F)ccc2[C@@H]1C(C)C,21.3 µM (active),–,–,13.4 µM (active),–,10.7 µM (active),inactive,21.3 µM (active),–,6.74 µM (active),21.3 µM (active)
Cc1ccc(-n2[nH]c(C)c(N=Nc3cccc(-c4cccc(C(=O)O)c4)c3O)c2=O)cc1C,inactive,–,–,–,inactive,–,inactive,inactive,inactive,21.3 µM (active),inactive
Brc1ccccc1-c1ccccc1,inactive,-2.43%,41.3 µM (active),inactive,46.3 µM (active),1.84 µM (active),inactive,20.7 µM (active),inactive,–,–
CC[N+](CC)(CC)Cc1ccccc1,inactive,3.38%,inactive,inactive,inactive,–,inactive,inactive,inactive,–,–
O=C1NCN(c2ccccc2)C12CCN(CCCC(c1ccc(F)cc1)c1ccc(F)cc1)CC2,10.7 µM (active),–,9.52 µM (active),6.01 µM (active),7.56 µM (active),6.74 µM (active),inactive,23.9 µM (active),inactive,19 µM (active),–
Cc1ccc(CCn2c3c(c4cc(Cl)ccc42)CN(C)CC3)cn1,inactive,–,–,inactive,–,–,16.9 µM (active),inactive,inactive,21.3 µM (active),inactive
Nc1ccc2cc3ccc(N)cc3nc2c1,inactive,–,–,–,–,49 µM (active) and 21.3 µM (active),inactive,43.6 µM (active) and 21.3 µM (active),49 µM (active) and 23.9 µM (active),436 nM (active) and 2.13 µM (active),43.6 µM (active) and 21.3 µM (active)
CCO[Si](CCCSSSSCCC[Si](OCC)(OCC)OCC)(OCC)OCC,inactive,-16.8%,inactive,inactive,inactive,inactive,inactive,–,inactive,–,–
CC(=O)OC1CCCCC1,inactive,-7.58%,inactive,inactive,inactive,inactive,inactive,inactive,inactive,–,–
CCCCCCCC/C=C/CCCOC(C)=O,inactive,4.7%,inactive,inactive,inactive,inactive,inactive,inactive,inactive,–,–
CC(NCCC(c1ccccc1)c1ccccc1)c1ccccc1 (configuration not stated),21.3 µM (active),–,23.9 µM (active),23.9 µM (active),16.9 µM (active),15.1 µM (active),–,21.3 µM (active),inactive,16.9 µM (active),–
CCOC(=O)CN,inactive,-0.943%,–,inactive,–,inactive,inactive,inactive,inactive,–,inactive
CCCCCCCCCCCCOC(=O)c1cc(O)c(O)c(O)c1,48.8 µM (active) and 43.6 µM (active),–,–,54.7 µM (active) and 49 µM (active),48.8 µM (active) and 49 µM (active),–,inactive,48.8 µM (active) and 49 µM (active),inactive,3.45 µM (active) and 3.47 µM (active),54.7 µM (active) and 49 µM (active)
Cc1cc(=O)[nH]c(=O)[nH]1,inactive,-0.154%,inactive,inactive,inactive,inactive,inactive,inactive,inactive,–,–
O=C(c1ccccc1)c1cc(Cl)ccc1O,inactive,-24.1%,inactive,inactive,inactive,inactive,inactive,–,inactive,–,–
C/C=C/C=N/NC(=O)c1ccncc1,inactive,11.4%,inactive,inactive,inactive,inactive,inactive,–,inactive,–,–
CO[C@H]1C=CO[C@@]2(C)Oc3c(C)c(O)c4c(O)c(cc(O)c4c3C2=O)NC(=O)/C(C)=C\C=C/[C@H](C)[C@H](O)[C@@H](C)[C@@H](O)[C@@H](C)[C@H](OC(C)=O)[C@@H]1C,inactive,-22.2%,inactive,inactive,inactive,inactive,17.5 µM (active),inactive,inactive,–,–
CCCCN(C)C,inactive,1.09%,inactive,inactive,inactive,inactive,inactive,inactive,inactive,–,–

# From PubChem BioAssay (Tox21)
